Screening results deposited in PubChem by National Center for Advancing Translational Sciences (NCATS).
Abeta rescue = restores growth of yeast expressing A-beta42 peptide. yeast expressing A-beta42, growth rescue, OD600, 48 h; response scale: 0% DMSO, 100% iron-clioquinol control. Potency, µM (top dose mostly 46.1 µM), hits mostly activators. 410,000 tested, 0.063% active; note: nearly all actives have a fitted effect of over 55% in size
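Yeast growth medium received pinned compounds, then yeast cells expressing toxic A-beta were added; plates incubated at 30 C for 48 hr. Growth read as absorbance at 600 nm, normalized to DMSO and equimolar FeCl3 plus clioquinol controls.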
FUS suppressor = rescues growth of FUS-expressing yeast | 390,000 tested, 0.24% active | S. cerevisiae FUS-expressing, growth rescue, OD600, 24 h | Potency, µM (series often up to 76.6 µM), actives largely listed as activators; note: nearly all actives have a fitted effect of over 55% in size
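Read-out: OD at 600 nm after 24hr at 30C, reporting rescue of FUS-induced yeast toxicity. Cells at OD 0.005 in galactose (2%) minimal medium; compounds tested in a dilution series; CP55940 titration from 92uM final as control.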
aSyn rescue = rescues yeast growth from alpha-synuclein toxicity | Yeast expressing alpha-synuclein, growth rescue, BacTiter-Glo, 24 h | Potency, µM (doses to about 46.1 µM), most hits filed as activators | 370,000 tested, 0.14% active | AID 652106; note: nearly all actives have a fitted effect of over 65% in size
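Galactose-induced alpha-syn yeast (OD600=0.02, raffinose-pregrown) + pinned cpd, 24 hr, 30 deg C; growth by BacTiter-Glo luminescence. Growth restoration scores as activation.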
TDP43 rescue = TDP-43 toxicity inhibition in yeast; TDP-43 expressing yeast growth rescue, BacTiter-Glo, 24 h; Potency, µM (highest dose often 46.1 µM), hits mostly activators; 410,000 tested, 1.8% active; AID 652104; note: nearly all actives have a fitted effect of over 50% in size
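Readout is BacTiter-Glo luminescence of cell growth, so inhibitors register as activators. TDP-43-expressing yeast at OD600=0.02 in galactose medium, after raffinose pregrowth to mid-log, were incubated with compound for 24 hr at 30 deg C.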
A number is an active result; i = inactive; ? = inconclusive; nt = no result shown. Rows were chosen to be rich in hits. Some 2.1% of all compounds tested hit in one or more screens of this group. Calls come from the whole dose curve; as a rule, active = well fitted curve in the direction sought with a large enough effect; inconclusive = small, poorly fitted or top-dose-only effect, or another doubt; inactive = no such curve, though single readings can be large; an effect the other way counts as inactive or inconclusive.

SMILES	Abeta rescue	FUS suppressor	aSyn rescue	TDP43 rescue
O=C(Cc1cccs1)Nc1ccc(S(=O)(=O)Nc2ncccn2)cc1	i	10µM	i	i
S=C(Nc1cccc(Br)c1)c1ccccc1	?	i	i	12.6µM
COC(CNC(=O)[C@H](Cc1ccccc1)NC1(C(=O)NC2CCCCC2)CCCC1)OC	nt	i	nt	nt
CC(C)CNC(=O)OCc1cn(Cc2cccc(F)c2)nn1	nt	i	nt	nt
O=C(NCc1ccccc1)c1cccc2c(-c3cccnc3)coc12	i	i	i	?
C/C=C\C=C\C(=O)Nc1cccc(C2=NOC3(C2)C[C@@H](C(N)=O)N(C(=O)C(c2ccccc2)c2ccccc2)C3)c1 (some centres not stated)	i	32µM	i	i
N#Cc1cc(-c2ccccc2)oc1/N=C/c1ccccc1O	i	i	i	i
CCOc1ccccc1CNC(=O)c1cnc2sc(N(CC)CC)nn2c1=O	i	i	nt	i
COc1ccc(CC(=O)O/N=C(\N)c2ccncc2)cc1	i	i	i	i
C[C@H](NC(=O)OCc1ccccc1)P(=O)(O)O	nt	i	nt	nt
CCc1ccc2oc(-c3cc(N=Cc4cccc(OC)c4O)ccc3O)nc2c1	i	i	i	15.8µM
O=C(c1ccccc1)c1ccc(N2CCN(C(=O)c3ccc(F)cc3F)CC2)c(F)c1	i	?	i	22µM
COc1ccccc1NC(=O)c1cc(S(=O)(=O)N2CCCCCC2)ccc1F	i	i	i	11.2µM
CCCCCCCCCC[n+]1ccc(/C=C/c2ccc(N(C)C)cc2)c2ccccc21	nt	nt	i	nt
O=C1C=C(c2ccc(CO)cc2)C[C@@H](c2ccc(F)cc2)C1	i	i	i	35µM
O=C(COc1ccccc1C(=O)OCC(=O)N1CCOCC1)Nc1ccc(Br)cc1	nt	nt	i	nt
S=c1[nH]nc(C2CCCCC2)n1/N=C/c1ccccc1Br	i	i	i	?
CCC(C(=O)NCCCN(CC)CC)n1ncn2c(cc3occc32)c1=O (configuration not stated)	i	i	nt	i
O=C(Cc1cccs1)NNC(=S)NC(=O)c1ccco1	10µM	i	?	?
COc1ccc(-c2cc(C(=O)N(C)Cc3ccc(F)cc3)c3ccccc3n2)cc1OC	i	i	i	22µM
Cc1cc(C)c2c(-n3cccc3)n[nH]c2n1	i	i	i	i
N#Cc1cn(-c2ccccc2)nc1-c1ccco1	i	i	nt	8.91µM
O=C(Cc1ccccc1)c1c[nH]c(C(=O)C(Cl)(Cl)Cl)c1	i	i	i	13µM
C#CCNC(=O)C[C@H]1C[C@@]2(C(=O)OC)C(=C[C@H](COCc3ccccc3)O[C@@H]2C)N(Cc2ccccc2)C1=O	nt	i	nt	nt
O=C(Nc1cccc(NC(=O)c2ccccc2)n1)c1ccccc1	i	i	i	11µM
SMILES	Abeta rescue	FUS suppressor	aSyn rescue	TDP43 rescue
Cc1cccc(Nc2nnc(SCC(=O)c3ccc(Br)s3)s2)c1C	?	i	i	25.1µM
Cc1cccc(Nc2nc(NCc3ccco3)nc(N3CCOCC3)n2)c1	i	i	i	13µM
COC(=O)C[C@H]1CC[C@@H]2[C@@H](COc3ccc(NC(=O)c4ccno4)cc3C(=O)N2C)O1	nt	i	nt	nt
COc1ccc(C2SCCN2C(=S)Nc2cccc(Cl)c2)cc1 (configuration not stated)	i	nt	i	18µM
O=C(OCc1cc(=O)n2ccsc2n1)c1ccc(OC(F)F)cc1	i	i	i	7.1µM
CC(=O)N1CCN(c2cc(-c3ccccc3)nc3cc(-c4cccc(Cl)c4)nn23)CC1	i	i	i	2.2µM
CC(C)CC(=O)Nc1ncc([N+](=O)[O-])s1	i	i	?	i
O=C(Nc1cccc(F)c1)N1CCc2nc(NCc3cccc(Oc4ccccc4)c3)ncc2C1	i	i	i	16µM
CCOc1ccc(C2C(C(=O)Nc3ccccc3)=C(C)Nc3nc(-c4ccccc4Cl)nn32)cc1OC (configuration not stated)	i	32µM	nt	i
Cc1ccc(F)cc1NC(=O)c1c(-c2ccccc2)noc1C	i	i	i	20µM
O=C(/C=C/Nc1ccccc1)c1ccccc1	i	i	i	i
O=[N+]([O-])c1ccc(NCCCN2CCC(C(O)(c3ccccc3)c3ccccc3)CC2)cc1	nt	i	nt	nt
CCc1ccc(Cn2c(CNS(=O)(=O)c3ccc4c(c3)CCCC4)nc3cccnc32)cc1	i	i	nt	i
Cc1ccc(Cl)cc1-n1ncc2c(N3CCN(Cc4ccccc4)CC3)ncnc21	i	i	nt	i
Cc1oc(-c2ccc(Cl)cc2)nc1CSCC(=O)NCc1ccccc1Cl	i	i	nt	i
Cc1ccc(NC(=O)OC2CC3CC2[C@H]2CCCCN2[C@H]3Cc2ccccc2)cc1 (some centres not stated)	nt	i	nt	nt
CSc1ccccc1-c1nc(-c2ccncc2)no1	i	i	i	14µM
COc1ccc(CSc2ncnc3sccc23)cc1F	i	i	i	13µM
CN(C)S(=O)(=O)c1cccc(C(=O)N/N=C\c2ccc(-c3ccccn3)cc2)c1	nt	i	nt	nt
O=C(Nc1cc(C(F)(F)F)ccc1-n1cncn1)c1ccc(-c2ccccc2)cc1	i	i	i	14µM
Cc1sc(NC(=O)c2ccco2)c(C(c2cccnc2)N2CCN(c3ccc(F)cc3)CC2)c1C (configuration not stated)	i	?	?	25.1µM
Cc1ccc(Cn2ccnc2SCC(=O)Nc2nc3ccccc3s2)cc1	i	?	nt	22.4µM
Cc1cccc(CNC(=S)OC2CCC23CCC(c2ccccc2)CC3)c1 (configuration not stated)	nt	i	nt	nt
C=CCNc1nc(Cl)nc(NC2CCCCC2)n1	i	i	i	16µM
Fc1ccccc1-n1ncc2c1ncn1nc(Cc3ccccc3)nc21	i	i	nt	10µM
SMILES	Abeta rescue	FUS suppressor	aSyn rescue	TDP43 rescue
Cc1ccc(O)c(-c2cc(C(F)(F)F)[nH]n2)c1	?	i	i	18µM
Cc1nn(-c2ccccc2)c(C)c1C=NNC(=O)CSc1nc2ccccc2n1C	nt	i	nt	nt
CCOc1ccc(OCCC(=O)OCC(=O)Nc2ccc(N3CCOCC3)cc2)cc1	i	i	i	i
CC(C)(C)c1ccc(OCCC(=O)OCC(=O)NC2CC2)cc1	i	i	?	13µM
COc1ccc(NC(=O)c2cccc3c(-c4cccnc4)coc23)cc1	i	i	i	10µM
C[C@@H]1C[C@H]2[C@@H]3CCC4=CC(=O)C=C[C@]4(C)[C@@]3(F)C(O)C[C@]2(C)[C@@]1(O)C(=O)CO (some centres not stated)	nt	nt	i	nt
CCN1CCCCC(NC(=O)Cc2ccccc2)C1=O (configuration not stated)	nt	i	nt	nt
O=C(Nc1ccc(F)cc1)Nc1c(-c2ccc(F)cc2)nc2ncccn12	nt	i	nt	nt
Fc1ccc(N2CCN(c3ncnc4onc(-c5ccc(Cl)cc5)c34)CC2)cc1	i	i	nt	18µM
CCOc1ccc(C(=O)N2CCC(c3nc(-c4ccc(S(=O)(=O)N5CCCC5)cc4)no3)CC2)cc1	i	i	nt	i
Cc1nc(CNS(=O)(=O)c2ccc3ccccc3c2)cs1	i	i	i	14.1µM
Cc1nnc(NC(=O)c2ccc(S(=O)(=O)N3CC(C)CC(C)C3)cc2)o1 (configuration not stated)	?	i	16µM	i
O=C(NC1CCCCN(Cc2ccc(Cl)cc2)C1=O)c1cccc(F)c1 (configuration not stated)	nt	i	nt	nt
